From PubChem BioAssay AID504894 (National Center for Advancing Translational Sciences (NCATS), 2011)
Hit rate of the full screen: of about 330,000 compounds, fewer than 10 were called active. Calls come from the whole dose curve; as a rule, active = well fitted activation curve with a large enough effect; inconclusive = small, poorly fitted or top-dose-only effect, or another doubt; inactive = no such curve, though single readings can be large or run the other way. Only a sample is shown.

Experiment: Activators of T cell receptors: qHTS campaign
Details: primary human leukocytes, anti-CD3, IL-2 HTRF, 48 h; series mostly up to 9.22 µM
Excerpt: Normally activation of naive T cells requires two signals. 1. A signal through the T cell receptor (TCR) which provides antigen specificity to the response. 2. Signals through co-stimulatory molecules, which are necessary for proliferation, survival and cytokine production. In the absence of co-stimulatory signals T cells are not effectively activated, and may even be rendered anergic or unresponsive to subsequent signaling. This lack of costimulation has been shown in multiple model systems to be a major factor in the limited strength and effectiveness of anti-tumor T cell responses. The goal of this project is to identify small molecule compounds that will stimulate T cell activation in the presence of TCR signaling but in the absence of co-stimulatory signals, thereby allowing activation of naive T cells in the absence of co-stimulation. Identification of such compounds would have clear experimental and clinical applications in instances where desirable antigen-specific immune responses are not generated due to a lack of co-stimulation, for example in the generation of anti-tumor responses. In collaboration between the National Cancer Institute and NIH Chemical Genomics Center, a high-throughput amenable screen was developed to discover small molecules that co-stimulate and activate human T cell receptors. The screen will be carried out using a novel homogeneous time resolved fluorescence energy transfer (HTRF) assay to measure production of the cytokine IL-2 by activated T cells and will be tested against the NIH Molecular Libraries Small Molecule Repository (MLSMR). NIH Chemical Genomics Center [NCGC] NIH Molecular Libraries Probe Centers Network [MLPCN] MLPCN Grant: MH090820-01 Assay Submitter (PI): Richard Hodes, National Cancer Institute, NIH
Primary human leukocytes are incubated with a-CD3 beads and compounds for 48 hr. The amount of secreted IL-2 is then assayed with a HTRF IL-2 kit. The presence of IL-2 cytokine captures the detection reagents and brings the a-IL-2-K and a-IL-2-d2 into close proximity. Upon excitation with 320nm light, the europium cryptate is capable of transferring energy to acceptor molecules within close proximity, resulting in acceptor molecule emission at 665nm.

outcome, inactive:
O=C(O)C1C2C=CC(O2)C1C(=O)Nc1ccccn1 (centres undefined), O=C(NCc1ccccc1)c1cccc(NC(=O)C2CCCCC2)c1, O=C(NCCc1ccccc1)c1cccc(NC(=O)c2ccccc2)c1, CCOc1ccc(CCNC(=O)COC(=O)C2CCN(S(=O)(=O)c3ccccc3)CC2)cc1OCC, COc1ccc(-c2ccc3c(c2)[C@@H]2C[C@H](N(C)S(=O)(=O)c4ccccc4)[C@H]([C@H](C)O)C(=O)N2CC3)cc1, Oc1c(CN2CCOCC2)ccc(CN2CCOCC2)c1O, COc1ccc(C2NCCCC2c2ccccc2)cc1 (centres undefined), O=C(NN=Cc1ccccc1)c1ccccc1, CCC1(C)COC(c2ccc(OC)c(OC)c2)OC1 (centres undefined), Cc1ccccc1N1CCN(C(=O)c2cccnc2)CC1, CSCCC(NC(=O)COc1ccccc1)C(=O)N1CCN(c2cccc(C(F)(F)F)c2)CC1 (centres undefined), O=S1(=O)CCOC[C@H](Cc2ccccc2)N1Cc1ccccc1Br, CC(Nc1ccc([N+](=O)[O-])cc1[N+](=O)[O-])c1ccccc1 (centres undefined), NN=C(NN=Cc1ccccc1)c1ccccc1, Cn1c(=S)sc2ccc3ccccc3c21, Nc1ncnc2c1cnn2C1CC(O)C(CO)O1 (centres undefined), COc1ccc(CS(=O)/C(Cl)=C(/Cl)C(=O)Nc2ccc(OC)nc2)cc1 (centres undefined), N=C1c2ccccc2-c2ccccc21, C/C(=N\Nc1ccccc1)c1cccs1, CCCCCCCCNS(=O)(=O)CCNC1CCCCC1, O=S1(=O)CSCS(=O)(=O)C1, Cc1ccc(SCC(=O)N2CCN(c3ccc(F)cc3)CC2)cc1, Cc1nc(Nc2ccccc2C)c2cnn(C)c2n1, COc1ccc(NC(=O)/C(N=Nc2cccc(S(=O)(=O)Nc3ccc(SC(F)F)cc3)c2)=C(\C)O)cc1, O=C1CC[C@@H]2CC3(C[C@@H]4CCN1[C@H]24)Nc1cc([N+](=O)[O-])ccc1NC3=NC1CCCCC1 (some centres undefined), N#CC1=C(N)Oc2cc(N)ccc2C1c1ccccc1 (centres undefined), CN(CCc1ccccc1)C(=O)c1cccc(NC(=O)Cc2cccc(NC(=O)C3CCCN(C(=O)C4CCC4)C3)c2)c1 (centres undefined), COc1ccc(Nc2ccc3ccccc3c2)cc1, COC1=NC2=NCCN2C(OC)=N1
